Source: PubChem BioAssay (National Center for Advancing Translational Sciences (NCATS))
Compounds with a hit are over-represented: about 9.5% of the library has one in this group of screens.
RE007 growth inh: qHTS Assay for Inhibitors of the HIV-1 protein Vpr | S. pombe RE007 Vpr strain, BacTiter-Glo ATP luminescence, 24 h | Potency, µM (highest dose often 92.2 µM), most hits filed as inhibitors | 360,000 compounds, 0.21% hits; active = well fitted falling curve with a large enough effect; inconclusive = small, poorly fitted or top-dose-only effect; inactive = no such curve, though single readings can be large or run the other way; note: nearly all actives have a fitted effect of over 50% in size
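Fission yeast strain RE007, carrying one chromosomally integrated HIV-1 vpr copy, was seeded at OD 0.01 in PMG+AL medium with 23 nL pinned compound. After 24 h at 30 °C and 99% humidity, viability was read by BacTiter-Glo luminescence.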
Pf growth 96h: Primary qHTS for delayed death inhibitors of the malarial parasite plastid, 96 hour incubation. P. falciparum luciferase reporter growth, 96 h. AID 504834, 2011. Potency, µM (highest dose often 28.7 µM), actives largely listed as inhibitors. 320,000 compounds, 6.9% hits; active = well fitted inhibition curve with a large enough effect; inconclusive = small, poorly fitted or top-dose-only effect, or another doubt; inactive = no such curve, though single readings can be large or run the other way
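Luminescence readout: decreased luciferase signal marks inhibited growth of reporter-expressing P. falciparum in infected red cells (2% hematocrit, 0.05% parasitemia final), exposed to compound two generations (96 h, 37 C, 5% CO2).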
Pf growth 48h: Primary qHTS for delayed death inhibitors of the malarial parasite plastid, 48 hour incubation. 310,000 compounds, 5.9% hits. Potency, µM (series often up to 28.7 µM), usual class: inhibitors. P. falciparum luciferase growth in erythrocytes, 48 h; active = well fitted inhibition curve with a large enough effect; inconclusive = small, poorly fitted or top-dose-only effect, or another doubt; inactive = no such curve, though single readings can be large or run the other way
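Luminescence readout; reporter = integrated firefly luciferase in P. falciparum. RBC culture at 2% hematocrit, 0.1% parasitemia final, 37 C/5% CO2; decreased signal taken as growth inhibition.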
NS1 inh: qHTS Assay for Inhibitors of Influenza NS1 Protein Function; AID 2326, 2010; Potency, µM (highest dose often 46.1 µM); 270,000 compounds, 0.4% hits; note: actives are rising curves; nearly all actives have a fitted effect of over 50% in size
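Compounds were scored for reversing the slow growth caused by influenza A NS1 in S. cerevisiae, measured by optical density at 600 nm. Assay medium contained 2% galactose at pH 6.0; NS1-free yeast of the same strain were the positive control.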
SARS PLP yeast: qHTS of Yeast-based Assay for SARS-CoV PLP | S. cerevisiae expressing SARS-CoV PLpro, growth rescue | Potency, µM (top dose mostly 32.9 µM), usual class: activators | 330,000 compounds, 0.19% hits | AID 485353, 2010; note: nearly all actives have a fitted effect of over 55% in size
Numbers stand for hits; - = inactive; ? = inconclusive; . = not tested or not shown; [ ] = dose if it differs, or a comment. Unless noted, calls come from the whole dose curve.

SMILES | RE007 growth inh | Pf growth 96h | Pf growth 48h | NS1 inh | SARS PLP yeast
Oc1ccc(N2CCN(c3ccnc4cc(Cl)ccc34)CC2)cc1 | - | 2.3µM | 3.3µM | - | -
O=C1/C(=N\S(=O)(=O)c2cccs2)C([n+]2cccc(Cc3ccccc3)c2)=C([O-])c2ccccc21 | - | 0.738µM | 1.65µM | - | -
O=C1O[C@@H]([C@H](O)CO)C(O)=C1O | -[18.4 µM] | . | . | . | .
O=C(NC1CCCC1)c1cc2nc(-c3ccccc3)cc(-c3ccccc3)n2n1 | - | ? | ? | - | -
CCOP(=O)(OCC)c1nc(-c2cccc3ccccc23)oc1NCCc1ccc(OC)cc1 | - | ? | 15µM | - | -
CN(CC(O)COc1ccc2ccccc2c1)C1CCCCC1 (stereo unspecified) | - | - | ? | - | -
O=C(NC1CCOc2ccccc21)c1ccc(Cl)nc1 (stereo unspecified) | - | - | - | - | -
COc1ccc(C)cc1NCc1cc(=O)oc2cc(-c3ccccc3)c(O)cc12 | - | 1µM | 1.5µM | - | -
COc1ccc(CN2CCCC(N3CCN(c4ccc(OC)cc4)CC3)C2)cc1 (stereo unspecified) | - | - | - | - | -
O=c1oc2ccccc2n1CCCCCn1c(=O)oc2ccccc21 | - | ? | ? | - | -
CCN(Cc1ccccc1)N=Nc1ccccc1 | - | . | . | . | .
CC(C)C(C(=O)Nc1nccs1)c1ccc(Cl)cc1 (stereo unspecified) | - | 9.3µM | ? | . | -
COc1ccccc1-c1cc(C(=O)NC2CCN(C)CC2)c2ccc(Cl)c(C)c2n1 | - | ? | 9.3µM | - | -
COc1cccc(CC(NC(C)=O)C(=O)NC2CCN(C(=O)c3ccc(Cl)cc3)CC2)c1OC (stereo unspecified) | - | - | - | - | -
CC(C)n1nc(C(=O)OCn2nnc3ccccc3c2=O)c2ccccc2c1=O | - | ? | - | - | -
O=C(COc1ccc(Cl)cc1)NNC(=O)c1ccccc1C(=O)O | - | ? | - | - | -
CCOc1cc(CN2CCCC(N3CCN(c4ccc(F)cc4)CC3)C2)ccc1OC (stereo unspecified) | - | - | 1.04µM | - | -
CCc1ccc(N2C(=O)C3C4CCC(C4=C(C)C)C3C2=O)cc1 (stereo unspecified) | - | ? | ? | - | -
COc1ccc(/C=N/Nc2cc(C)nc(N)n2)cc1 | - | - | 9.3µM | - | -
CC(C)C[C@@H](CN(C)N=O)N(C[C@H](Cc1ccccc1)N(CCc1ccccc1)N=O)N=O | - | ? | ? | - | -
O=c1[nH]c(=S)[nH]c2c1C(c1cccc(C(F)(F)F)c1)OC(CCc1ccccc1)C2 (stereo unspecified) | - | . | . | . | .
CCCCN(C)CCNC(=O)c1nn(-c2ccc(OC)cc2)c(=O)c2c1c1ccccc1n2C | - | 2.62µM | ? | . | -
C[C@H](O)C(=O)Nc1c(I)c(C(=O)NC(CO)CO)c(I)c(C(=O)NC(CO)CO)c1I | . | - | - | . | .
CN1CCN(Cc2nc3ccccc3c(=O)n2Cc2nc(-c3cccc([N+](=O)[O-])c3)cs2)CC1 | - | 2.3µM | ? | . | -
CC(=O)c1cccc(-c2ccnc3c2CC(C(=O)Nc2ccc(C(C)C)cc2)O3)c1 (stereo unspecified) | -[18.4 µM] | . | . | . | .
SMILES | RE007 growth inh | Pf growth 96h | Pf growth 48h | NS1 inh | SARS PLP yeast
CCOCc1cc(=O)[nH]c(SC)n1 | - | - | - | - | -
Cc1cc(C)n(CC(=O)NC2CCCCC2C)c(=O)c1C#N (stereo unspecified) | - | - | ? | . | -
COc1ccccc1CNC(=O)CSc1nn2c(=O)c(C(C)(C)C)nnc2s1 | - | ? | 2.9µM | - | -
CC[C@@]1(O)C(=O)OCc2c1cc1n(c2=O)Cc2cc3c([N+](=O)[O-])cccc3nc2-1 | . | ? | 8.5µM | . | .
CN(CC(=O)Nc1cccc(F)c1)CC(=O)NC(c1ccccc1)c1ccccc1 | - | ? | 12µM | . | -
COc1ccc(CNC(=O)CSc2nn3c(=O)c(C(C)(C)C)nnc3s2)cc1OC | - | ? | ? | . | -
O=C1/C(=C\c2ccncc2)N2CCC1CC2 | - | - | - | - | -
Cc1ccc(C(=O)NC(=S)N(C)C2CCCCC2)cc1 | - | ? | - | - | -
Oc1ccc(Br)cc1-c1cc(-c2ccco2)[nH]n1 | ? | . | 11.7µM | - | -
Cc1cccc(-c2noc(CCCC(=O)NC3CCCCC3)n2)c1 | - | - | - | - | -
Cc1ccc(S(=O)(=O)NCCCCCC(=O)N(C)C)cc1 | - | 10.4µM | - | - | -
COc1cc2cc[n+](Cc3ccc([N+](=O)[O-])cc3)cc2cc1OC | - | 3.3µM | 4.7µM | - | -
Cc1ccc(C(=O)N2CCC3(CC2)Oc2ccc(F)cc2C(=O)C32CC(c3cccnc3)=NO2)s1 (stereo unspecified) | - | 13µM | 9.3µM | ? | -
Clc1ccc2c(N3CCNCC3)ccnc2c1 | - | . | ? | - | .
Cc1cc(C)cc(NCc2cc(=O)oc3cc(C)c(O)cc23)c1 | - | ? | ? | - | -
COC(=O)c1ccc(O)cc1 | - | - | - | - | -
NC(=O)C1CCN(c2ccnc3cc(Cl)ccc23)CC1 | - | 12µM | ? | - | -
O=C(CSc1nnc(CCCN2C(=O)c3cccc4cccc(c34)C2=O)n1-c1ccccc1)NCCCN1CCOCC1 | - | - | 9.28µM | - | -
Cc1ccc(C2=C(CC(=O)O)C(=O)CC2)cc1 | . | 4.7µM | - | - | -
Clc1ccc2c(N3CCOCC3)ccnc2c1 | - | - | - | - | -
CN(CC(O)COc1c(F)cc(Br)cc1F)C1CCCCC1 (stereo unspecified) | - | - | 9.3µM | - | -
CCOC(=O)N1CCN(C(=O)CSc2ccc(-c3cccc(OC)c3)nn2)CC1 | - | - | - | . | -
CCCCN(C)S(=O)(=O)c1ccc(C(=O)Nc2nnc(CSC)o2)cc1 | - | 13µM | ? | - | -
Cc1cn(CCOc2ccc(Cl)cc2)c(=O)[nH]c1=O | - | - | - | - | -
Cc1ccc(S(=O)(=O)NCCCCCCNS(=O)(=O)c2ccc(C)cc2)cc1 | - | . | . | . | .
CCn1nc(C(=O)OCC(=O)c2c[nH]c3ccccc23)c2ccccc2c1=O | - | 7.4µM | 4.7µM | - | -
CCN(Cc1ccncc1)C(=O)c1cc(COc2ccc(OC)cc2Cl)on1 | - | ? | - | - | -
CC(C)C(C(=O)Nc1ccncc1)c1ccc(Cl)cc1 (stereo unspecified) | - | 1.5µM | 3.3µM | - | .
O=C(Cn1c2ccccc2c(=O)c2ccccc21)Nc1cccc(F)c1 | - | ? | 15µM | - | -
Cc1nnn(-c2nonc2N)c1C(=O)NNC(=O)c1ccc(Cl)c(Cl)c1 | - | - | - | . | -
